Measured values: PubChem BioAssay (NCI)
Compounds without any hit were thinned out: in the full panel of roughly 79,000, 15% have a hit. Activity calls are given as the source filed them. Rule as the data show it: active = growth inhibition above about 70%; inactive = the rest.

What was measured:
[1] = NCI Yeast Anticancer Drug Screen. Data for the rad50 strain (AID 155);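 also: 0% = growth of vehicle-only cultures of the same strain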; conditions: S. cerevisiae rad50 strain growth inhibition, stronger effect = higher value
Method in brief: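 A DNA repair-deficient yeast mutant serves as the test organism; compound-induced growth inhibition is calculated against vehicle-treated cells.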

[2] = NCI Yeast Anticancer Drug Screen. Data for the mec2-1 strain (AID 157); conditions: S. cerevisiae mec2-1 strain, stronger effect = higher value
Method in brief: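 Strain: mec2-1 (DNA repair/cell cycle alteration). Compound exposure, then growth measured; inhibition expressed relative to vehicle.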

[3] = NCI Yeast Anticancer Drug Screen. Data for the sgs1 mgt1 strain (AID 161);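 also: 0% = growth of cultures given vehicle only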; conditions: S. cerevisiae sgs1 mgt1 strain, stronger effect = higher value
Method in brief: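 Inhibition of yeast growth, normalised to vehicle-treated controls, is reported for a strain bearing genetic alterations in DNA damage repair.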

[4] = NCI Yeast Anticancer Drug Screen. Data for the bub3 strain (AID 167); conditions: S. cerevisiae bub3 mutant strain, stronger effect = higher value
Method in brief: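 Inhibition values come from growth of compound-treated mutant yeast normalised to vehicle-treated controls.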

[5] = NCI Yeast Anticancer Drug Screen. Data for the mlh1 rad18 strain (AID 175); conditions: S. cerevisiae mlh1 rad18 strain growth inhibition, stronger effect = higher value
Method in brief: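 Read-out is yeast growth inhibition, calculated against vehicle-only controls. The compound was applied to a strain engineered with DNA damage repair alterations.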

[6] = NCI Yeast Anticancer Drug Screen. Data for the cln2 rad14 strain (AID 165);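 also: 0% = growth equal to vehicle treated cultures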; conditions: S. cerevisiae cln2 rad14 strain, stronger effect = higher value
Method in brief: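 Compounds are applied to the cln2 rad14 yeast strain, and growth is then compared with that of vehicle-treated cultures to give inhibition.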

[7] = at 5.0 µM (retest, dose inferred, filed as 0.5)
[8] = at 50.0 µM (retest, dose inferred, filed as 5.0)

Measured: growth inhibition

CC(=O)[O-].O=C([CH-]C(=O)c1ccccc1)c1ccccc1.O=C([CH-]C(=O)c1ccccc1)c1ccccc1.[Dy+3]
active: [1]; [8] 99% | [1]; at 50.0 µM 91.5% | [2]; [8] 99% | [2]; at 50.0 µM 93.2% | [3]; [8] 100% | [3]; at 50.0 µM 93.4% | [4]; [8] 96% | [4]; at 50.0 µM 92.1% | [5]; [8] 98% | [5]; at 50.0 µM 91.3%
inactive: [1]; [7] 44% | [2]; [7] 35% | [3]; [7] 44% | [4]; [7] 57% | [5]; [7] 50%

COC(=O)C1=C(C(=O)OC)C2(C)OC1c1ccccc12 (stereo not given)
inactive: [1]; [7] -5% | [2]; [7] 4% | [6]; [7] 0% | [4]; [7] 7% | [5]; [7] 14%
active: [1]; [8] 96% | [1]; at 50.0 µM 98.2% | [2]; [8] 95% | [2]; at 50.0 µM 98.1% | [6]; [8] 92% | [6]; at 50.0 µM 93.6% | [4]; [8] 98% | [4]; at 50.0 µM 97% | [5]; [8] 95% | [5]; at 50.0 µM 98.3%

CCC[CH2][Sn-]([CH2]CCC)([CH2]CCC)[O]c1cc(Cl)c(Cl)cc1Cl
active: [1]; [7] 99% | [1]; [8] 96% | [1]; at 50.0 µM 90% | [2]; [7] 100% | [2]; [8] 100% | [2]; at 50.0 µM 93.2% | [3]; [7] 100% | [3]; [8] 100% | [3]; at 50.0 µM 93.2% | [4]; [7] 100% | [4]; [8] 100% | [4]; at 50.0 µM 91.8% | [5]; [7] 99% | [5]; [8] 94% | [5]; at 50.0 µM 90.2%
